Experiment [1] has as its target Estrogen receptor (Homo sapiens) (UniProt P03372). Nature of the experiment: qHTS assay for small molecule antagonists of estrogen receptor alpha signaling (AID 588513; active means well fitted curve in the direction sought with a large enough effect in the signal ratio, with a control signal flat, not every such curve was filed as active; inconclusive means small, poorly fitted or top-dose-only effect, or effect the other way, or a change in a side signal; inactive means no such curve, though single readings can be large or run the other way; the % refers to the signal ratio; further: potency means the concentration at half of the fitted maximal effect). In short, it runs like this:
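Cells were plated at 5000/well and incubated 4 h at 37 C. Compounds were added as 1:2 dilution series, duplicates. 17-beta-estradiol (0.5nM final) was added for 18 h before CCF4 detection.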
On the technique in general: Quantitative high-throughput screening tests each substance at several concentrations.

Experiment [2] addresses Vitamin D3 receptor (Homo sapiens) (UniProt P11473). Nature of the experiment: qHTS assay for small molecule antagonists of vitamin D receptor signaling (AID 588541; calls by dose curve; further: potency means the concentration at half of the fitted maximal effect). The method, boiled down:
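VDR-UAS-bla HEK293T cells in 2% charcoal-stripped FBS were stimulated with 1-alpha,25-dihydroxyvitamin D3 (3 nM final) plus compound for 16 h at 37 C. The beta-lactamase CCF4 readout was normalized to 50 nM agonist and DMSO, and Hill fits gave IC50.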

The target of experiment [3] is Voltage-gated inwardly rectifying potassium channel KCNH2 (Homo sapiens) (UniProt Q12809). Nature of the experiment: qHTS Assay for Small Molecule Inhibitors of the Human hERG Channel Activity (AID 588834).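 Further: top concentration of the series differs between compounds; on the % scale 0 is the no-effect control and ±100 the full control effect; lower thallium flux fluorescence means stronger hERG block; nearly all actives have a fitted effect of over 50% in size.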 In short, it runs like this:
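Measured: FluxOR fluorescence after thallium stimulation in U2OS cells transduced with hERG by baculovirus. Compounds pre-incubated around 10 min; medium Opti-MEM with 2% FCS. AC50 from Hill equation.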

Experiment [4] in a line: qHTS assay for small molecule disruptors of the mitochondrial membrane potential - 1 hr assay (AID 651754; calls by dose curve; further: potency means the concentration at half of the fitted maximal effect; nearly all actives have a fitted effect of over 35% in size). In short, it runs like this: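 HepG2 cells, attached overnight at 37C, were exposed to compound or DMSO vehicle for 1 hr at 37C, 5% CO2, then stained with Mito-MPS dye for 30 min. Red aggregate versus green monomer fluorescence reports membrane potential.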
Experiment [5] is described as follows: qHTS assay for small molecule disruptors of the mitochondrial membrane potential - 5 hr assay (AID 651755; calls by dose curve; further: potency means the concentration at half of the fitted maximal effect; nearly all actives have a fitted effect of over 40% in size). The settings on record: JC-1-type ratio dye. In short, it runs like this: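 HepG2 cells (2,000/well), attached overnight, exposed to compound 5 hr at 37C, then Mito-MPS dye 30 min. Fluorescence read for monomers (490/535 nm) and aggregates (540/590 nm).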

The nature of experiment [6]: qHTS assay for environmental chemicals that activate the Aryl hydrocarbon Receptor (AhR) signaling pathway (AID 651777). Further: % of control where 0% means no effect; nearly all actives have a fitted effect of over 15% in size. The settings on record: 1A2-DRE human hepatoma cells, luciferase, 24 h; stronger effect = higher value. The method, boiled down:
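Stable CYP1A2 promoter/DRE-luciferase human hepatoma line treated 24 hr; One-Glo luminescence, 30 min RT.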

Experiment [7] has as its target Peroxisome proliferator-activated receptor alpha (Homo sapiens) (UniProt Q07869). Nature of the experiment: qHTS assay for small molecule agonists of the peroxisome proliferator-activated receptor alpha (PPARalpha) signaling pathway (AID 651778). Further: % of control where 0% means no effect. To be noted: PathHunter PPARalpha complementation, chemiluminescence, 6 h; stronger effect = higher value. In short, it runs like this:
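Enzyme-fragment complementation assay in which ligand-bound PPARalpha translocates and forms an active enzyme that generates chemiluminescence. Cells were plated overnight, exposed to compound for 6 hr at 37 C, and then given detection reagent for 60 min at room temperature.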

Experiment [8] concerns the target Nuclear receptor ROR-gamma (Homo sapiens) (UniProt P51449). Nature of the experiment: qHTS assay for small molecule antagonists of the retinoid-related orphan receptor gamma (ROR-gamma) signaling pathway (AID 651802). Further: potency means the concentration at half of the fitted maximal effect; nearly all actives have a fitted effect of over 60% in size. To be noted: ROR-gamma antagonist cell reporter assay. The method, boiled down:
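CHO cells carrying TET-inducible ROR-gamma and an ROR response element–luciferase reporter were exposed to compound, then induced with doxycycline. After 16hr at 37C, luminescence was read; lower signal indicates antagonism.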

The nature of experiment [9]: qHTS assay for small molecule antagonists of the retinoid-related orphan receptor gamma (ROR-gamma) signaling pathway - cell viability counter screen (AID 720652; active means well fitted curve in the direction sought with a large enough effect in the repeat runs; inconclusive means weak or mixed curves; inactive means no such curve, though single readings can be large; an effect the other way counts as inactive or inconclusive;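 further: potency means the concentration at half of the fitted maximal effect; compound exposure lasted 16 hr before ATP read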). To be noted: RORgamma reporter cell line viability counter screen. In short, it runs like this: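 Counter screen in CHO cells carrying TET-inducible ROR-gamma and an ROR response element-luciferase reporter; cells plated 5 hr, compound pinned, doxycycline added, then 16 hr at 37 C. Viability read as intracellular ATP by CellTiter-Glo luminescence.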

Experiment [10] can be described thus: qHTS assay for small molecule agonists of the antioxidant response element (ARE) signaling pathway measured by Nrf2-dependant transcriptional activity - cell viability counter screen (AID 720653; active means well fitted curve in the direction sought with a large enough effect in the repeat runs; inconclusive means weak or mixed curves; inactive means no such curve, though single readings can be large; an effect the other way counts as inactive or inconclusive; further: potency means the concentration at half of the fitted maximal effect). The settings on record: ARE-bla HepG2 viability, CellTiter-Glo ATP luminescence, 16 h; max response: stronger effect = lower value. In short, it runs like this:
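ARE-bla HepG2 cells treated with compounds for 16 h at 37C; this counter screen measures viability as intracellular ATP by CellTiter-Glo luminescence after 30 min at room temperature.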

Experiment [11] in a line: qHTS assay for cell viability of HEK293 cells (AID 743288). Further: potency means the concentration at half of the fitted maximal effect; nearly all actives have a fitted effect of over 50% in size. The settings on record: ATP luminescence (CellTiter-Glo), 18 h; max response: stronger effect = lower value. The method, boiled down: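 The Tox21 protocol used parental HEK293 cells treated for 18 h at 37 C with compounds delivered by pintool; ATP-coupled luminescence after 30 min at room temperature gave viability.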

Experiment [12] can be described thus: qHTS assay for cell viability of the p53RE-bla HCT-116 cell line (AID 743292). Further: potency means the concentration at half of the fitted maximal effect; nearly all actives have a fitted effect of over 55% in size. The method, boiled down:
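Readout: CellTiter-Glo luminescence after 30 min RT. Treatment: compounds in DMSO, 16 h, 37 C. Cells: CellSensor p53RE-bla HCT-116, 4,000/well, preincubated 5 h.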

The target in the next experiment is Furin (Homo sapiens) (UniProt P09958). Kind of experiment: Furin counterscreen qHTS for Zika virus inhibitors (AID 1347149).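 Further: purified recombinant full-length human furin enzyme at 5 nM; fluorescence gain from furin cutting a BOC-RVRR-AMC peptide substrate over 15 min; top concentration of the series differs between compounds; plate controls were no-inhibitor control for no effect and no-enzyme control for full effect; nearly all actives have a fitted effect of over 70% in size.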 In short, it runs like this:
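Fluorogenic cleavage of BOC-RVRR-AMC (2 microM final, Km ~15 µM) was monitored (ex 340, em 450 nm) at 37C after 15 min RT preincubation of 5 nM furin with compounds in HEPES pH 7.0 buffer with CaCl2 and Triton X-100. Percent inhibition was fitted to a 4-parameter Hill curve.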
(A counterscreen serves to expose hits that act by an unwanted route or on another target.)

The nature of experiment [13]: ZIKV-mCherry secondary qHTS for Zika virus inhibitors (AID 1347158). Further: top concentration of the series differs between compounds. In short, it runs like this:
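Vero cells, 5,000/well, plated overnight at 37 °C, then compound added and infected with recombinant ZIKV-mCherry at MOI 1 for 48-72 h. PFA-fixed, Hoechst nuclear stain, high-content imaging; cells with mCherry intensity above 450 RFU scored infected, reported as percent infection.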

The test system of experiment [14] is Zika virus NS2B-NS3 protease (linked). Kind of experiment: 384 well plate NINDS AMC confirmatory qHTS for Zika virus inhibitors (AID 1347163). Further: potency means the concentration at half of the fitted maximal effect; nearly all actives have a fitted effect of over 50% in size. The method, boiled down:
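Linked protease 5/30/60 nM final; cpds up to 1 mM final, ~15 min preinc. Substrate Ac-VKTGKR-AMC 30 microM final. RT, dark, 25 min; FI ex 355/em 460; normalized to no-enzyme/no-inhibitor ctrls.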

Experiment [15] deals with Zika virus NS2B-NS3 protease (linked construct). Kind of experiment: 384 well plate NINDS Rhodamine confirmatory qHTS for Zika virus inhibitors (AID 1347164). Further: potency means the concentration at half of the fitted maximal effect; nearly all actives have a fitted effect of over 65% in size. The method, boiled down:
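Compounds are incubated about 15 minutes with linked protease (5, 30 or 60 nM final). Rhodamine 110-tagged Ac-LKRR substrate (10 microM final) is added and fluorescence measured after 25 minutes.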

Experiment [16] can be described thus: Vero cells viability qHTS for Zika virus inhibitors (AID 1347167). Further: on the % scale 0 is the no-effect control and ±100 the full control effect. The method, boiled down:
(§1)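 Cells seeded at 2.5 x 10^5 cells/mL in DMEM with 4% FBS and attached overnight at 37 degrees C, then exposed to compound for 24 to 48 hours. Viability read as ATP content by CellTiter Glo luminescence.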

A short description of experiment [17]: HepG2 cells viability qHTS for Zika virus inhibitors (AID 1347168). Further: potency means the concentration at half of the fitted maximal effect. The method, boiled down: as §1
A short description of experiment [18]: Tertiary RLuc qRT-PCR qHTS assay for Zika virus inhibitors (AID 1347169). Further: potency means the concentration at half of the fitted maximal effect; nearly all actives have a fitted effect of over 55% in size. In short, it runs like this: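 Orthogonal cell-based infection assay using recombinant ZIKV-RLuc (Cambodian) in Vero cells; compound added prior to virus at MOI 1-2. Incubation lasts 48-72 hrs at 37 degrees C before live-cell Renilla substrate is added and luminescence measured.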
A short description of experiment [19]: qHTS assay for small molecule activators of the human pregnane X receptor (PXR) signaling pathway (AID 720659; call rule not given here; further: 0% is about no effect).

Unmarked numbers belong to inactive results. Activity calls are given as the source filed them. Unless noted, the call rests on the fitted dose curve; in most records, active means well fitted curve in the direction sought with a large enough effect; inconclusive means small, poorly fitted or top-dose-only effect, or another doubt; inactive means no such curve, though single readings can be large; an effect the other way counts as inactive or inconclusive.

Sequence of Vitamin D3 receptor (Homo sapiens) (P11473 whole entry, looked up): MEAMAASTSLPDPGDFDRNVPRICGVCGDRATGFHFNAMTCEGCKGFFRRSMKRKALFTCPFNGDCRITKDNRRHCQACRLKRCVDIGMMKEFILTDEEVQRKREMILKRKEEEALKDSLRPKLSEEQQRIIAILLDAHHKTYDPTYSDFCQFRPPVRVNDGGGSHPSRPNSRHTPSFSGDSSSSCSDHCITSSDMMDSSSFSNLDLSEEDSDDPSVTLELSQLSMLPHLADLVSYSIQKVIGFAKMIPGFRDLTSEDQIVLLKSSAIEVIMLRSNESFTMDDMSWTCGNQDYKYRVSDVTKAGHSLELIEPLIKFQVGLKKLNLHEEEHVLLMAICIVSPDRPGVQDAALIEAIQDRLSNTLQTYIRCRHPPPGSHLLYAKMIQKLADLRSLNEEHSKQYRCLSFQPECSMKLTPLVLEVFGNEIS
Sequence of Furin (Homo sapiens) (P09958 whole entry, looked up): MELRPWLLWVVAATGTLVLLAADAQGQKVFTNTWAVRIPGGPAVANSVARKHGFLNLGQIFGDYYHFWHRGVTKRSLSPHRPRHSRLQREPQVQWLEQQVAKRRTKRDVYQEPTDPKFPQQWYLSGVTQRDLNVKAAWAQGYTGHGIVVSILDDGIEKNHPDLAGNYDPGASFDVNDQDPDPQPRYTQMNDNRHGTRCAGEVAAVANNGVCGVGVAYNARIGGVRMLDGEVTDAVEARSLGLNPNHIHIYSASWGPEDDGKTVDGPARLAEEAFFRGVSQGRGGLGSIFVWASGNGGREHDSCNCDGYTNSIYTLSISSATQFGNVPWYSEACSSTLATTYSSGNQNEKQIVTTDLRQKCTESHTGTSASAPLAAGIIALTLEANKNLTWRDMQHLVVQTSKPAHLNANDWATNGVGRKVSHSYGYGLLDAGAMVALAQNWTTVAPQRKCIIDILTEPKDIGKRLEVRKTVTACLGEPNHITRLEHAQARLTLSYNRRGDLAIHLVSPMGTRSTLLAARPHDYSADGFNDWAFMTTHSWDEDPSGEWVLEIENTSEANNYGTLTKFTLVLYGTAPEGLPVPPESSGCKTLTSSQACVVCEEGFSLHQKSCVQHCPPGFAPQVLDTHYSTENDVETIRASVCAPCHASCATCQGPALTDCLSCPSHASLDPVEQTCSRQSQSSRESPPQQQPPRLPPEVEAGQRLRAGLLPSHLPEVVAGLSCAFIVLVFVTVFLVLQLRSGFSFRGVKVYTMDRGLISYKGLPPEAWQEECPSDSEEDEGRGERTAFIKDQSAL
Sequence of Estrogen receptor (Homo sapiens) (P03372 whole entry, looked up): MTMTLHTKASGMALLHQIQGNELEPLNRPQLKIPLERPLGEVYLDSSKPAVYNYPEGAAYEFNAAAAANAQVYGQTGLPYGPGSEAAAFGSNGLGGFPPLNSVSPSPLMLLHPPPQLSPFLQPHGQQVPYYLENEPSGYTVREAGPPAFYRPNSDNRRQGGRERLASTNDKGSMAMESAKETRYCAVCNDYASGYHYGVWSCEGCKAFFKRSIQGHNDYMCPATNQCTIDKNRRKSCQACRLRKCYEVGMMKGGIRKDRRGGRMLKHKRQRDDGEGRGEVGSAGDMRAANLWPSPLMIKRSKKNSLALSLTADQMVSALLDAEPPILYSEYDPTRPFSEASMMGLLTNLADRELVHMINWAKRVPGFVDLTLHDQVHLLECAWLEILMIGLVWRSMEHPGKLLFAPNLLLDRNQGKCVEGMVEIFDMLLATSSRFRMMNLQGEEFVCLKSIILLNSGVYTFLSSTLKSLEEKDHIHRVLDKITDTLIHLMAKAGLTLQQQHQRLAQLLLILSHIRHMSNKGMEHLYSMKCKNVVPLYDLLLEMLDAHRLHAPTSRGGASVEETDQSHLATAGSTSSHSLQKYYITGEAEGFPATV
Sequence of Nuclear receptor ROR-gamma (Homo sapiens) (P51449 whole entry, looked up): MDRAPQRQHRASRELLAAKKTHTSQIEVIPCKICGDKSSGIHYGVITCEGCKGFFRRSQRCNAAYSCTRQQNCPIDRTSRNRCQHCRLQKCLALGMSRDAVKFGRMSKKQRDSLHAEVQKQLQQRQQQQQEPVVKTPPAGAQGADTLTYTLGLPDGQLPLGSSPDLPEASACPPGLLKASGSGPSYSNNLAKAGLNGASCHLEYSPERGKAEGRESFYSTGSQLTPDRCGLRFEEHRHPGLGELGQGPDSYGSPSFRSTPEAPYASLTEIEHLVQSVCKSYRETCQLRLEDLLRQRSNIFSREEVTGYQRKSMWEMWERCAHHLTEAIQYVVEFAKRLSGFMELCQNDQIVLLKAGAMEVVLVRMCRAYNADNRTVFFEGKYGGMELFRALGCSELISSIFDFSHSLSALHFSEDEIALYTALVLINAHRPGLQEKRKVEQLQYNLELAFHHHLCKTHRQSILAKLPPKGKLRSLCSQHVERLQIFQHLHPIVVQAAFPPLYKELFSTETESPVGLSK
Sequence of Peroxisome proliferator-activated receptor alpha (Homo sapiens) (Q07869 whole entry, looked up, the tested form may be a part): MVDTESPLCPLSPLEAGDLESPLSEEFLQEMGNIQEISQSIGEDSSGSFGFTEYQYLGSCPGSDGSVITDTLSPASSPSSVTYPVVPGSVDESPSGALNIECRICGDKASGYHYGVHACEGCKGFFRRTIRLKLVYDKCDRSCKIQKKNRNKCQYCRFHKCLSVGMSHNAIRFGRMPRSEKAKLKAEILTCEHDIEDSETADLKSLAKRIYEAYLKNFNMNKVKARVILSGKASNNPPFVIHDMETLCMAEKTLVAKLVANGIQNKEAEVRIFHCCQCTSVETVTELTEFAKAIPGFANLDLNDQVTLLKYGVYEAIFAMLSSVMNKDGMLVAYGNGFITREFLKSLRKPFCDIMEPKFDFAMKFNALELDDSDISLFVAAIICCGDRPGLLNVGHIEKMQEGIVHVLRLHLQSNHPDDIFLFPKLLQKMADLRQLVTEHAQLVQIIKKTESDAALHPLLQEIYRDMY
Sequence of Voltage-gated inwardly rectifying potassium channel KCNH2 (Homo sapiens) (Q12809 whole entry, looked up): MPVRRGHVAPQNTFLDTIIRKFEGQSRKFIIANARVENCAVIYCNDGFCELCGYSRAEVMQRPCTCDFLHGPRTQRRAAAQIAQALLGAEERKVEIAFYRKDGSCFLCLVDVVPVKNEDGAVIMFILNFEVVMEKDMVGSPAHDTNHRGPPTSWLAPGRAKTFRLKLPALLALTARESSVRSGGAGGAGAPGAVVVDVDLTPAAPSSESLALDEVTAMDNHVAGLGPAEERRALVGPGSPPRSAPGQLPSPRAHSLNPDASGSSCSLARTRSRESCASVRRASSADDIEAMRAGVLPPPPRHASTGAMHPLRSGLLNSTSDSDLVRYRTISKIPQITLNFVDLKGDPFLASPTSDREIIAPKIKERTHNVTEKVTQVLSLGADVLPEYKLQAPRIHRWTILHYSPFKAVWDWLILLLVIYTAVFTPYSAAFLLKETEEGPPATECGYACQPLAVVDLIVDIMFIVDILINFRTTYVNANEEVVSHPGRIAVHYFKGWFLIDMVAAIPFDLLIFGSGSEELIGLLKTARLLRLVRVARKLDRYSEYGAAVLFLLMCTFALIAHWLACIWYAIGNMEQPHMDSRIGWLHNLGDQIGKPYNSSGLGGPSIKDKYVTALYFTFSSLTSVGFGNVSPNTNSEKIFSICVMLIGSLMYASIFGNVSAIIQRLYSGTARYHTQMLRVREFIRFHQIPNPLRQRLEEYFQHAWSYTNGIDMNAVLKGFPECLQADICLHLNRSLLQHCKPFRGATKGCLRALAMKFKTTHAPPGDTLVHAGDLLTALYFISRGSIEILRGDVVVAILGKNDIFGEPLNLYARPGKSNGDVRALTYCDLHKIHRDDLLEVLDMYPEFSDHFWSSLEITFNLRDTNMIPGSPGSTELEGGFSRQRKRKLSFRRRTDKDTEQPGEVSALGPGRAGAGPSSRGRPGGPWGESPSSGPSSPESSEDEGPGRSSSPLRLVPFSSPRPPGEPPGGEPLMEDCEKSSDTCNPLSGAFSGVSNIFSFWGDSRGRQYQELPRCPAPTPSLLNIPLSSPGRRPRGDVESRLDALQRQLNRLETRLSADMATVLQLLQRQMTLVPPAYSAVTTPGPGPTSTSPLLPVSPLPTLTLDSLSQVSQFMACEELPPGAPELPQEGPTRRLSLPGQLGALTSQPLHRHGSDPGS

As to `O=C1c2c(O)ccc([N+](=O)[O-])c2C(=O)c2c([N+](=O)[O-])ccc(O)c21`, the Potency in experiment [1] was 14.1 µM [inconclusive] (active); in experiment [2], 22.4 µM (active); in experiment [4] it was 5.31 µM (active); in experiment [5], 3.76 µM (active); in [8] it was 16.8 µM (active); in [9], 33.5 µM (active). For the same compound, the Potency in experiment [10] was 20 µM (active); in experiment [11], 39.8 µM (active); in experiment [12], 39.8 µM (active); in experiment [14], 100 µM (active); in experiment [15] it was 70.8 µM (active); in experiment [17], 42.6 µM (active). For the same compound, the Potency in experiment [18] was 13.5 µM (active). For the same compound, the Potency entry (in experiment [3]; in the experiment with Furin (Homo sapiens); in experiment [13]; in experiment [16]) was “inactive” in each case. For the same compound, the activation in [6] was 5.47%. Moreover, the max response in experiment [7] was -6.07%. Further, in experiment [19], the outcome was inactive.

The record behind these values is PubChem BioAssay (NCATS).
